Reference: PubChem BioAssay (NCI)
The panel holds about 83,000 compounds, 20% with a hit somewhere; the sample as a whole holds those more often.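 The test compound was applied at a single concentration to cells in 96-well plates for 48 hours, and percent growth was recorded.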 A number with no mark means an inactive call. Activity calls are given as the source filed them. The calls were made as follows: active = growth percent below 10; inactive = the rest.

Assays:
Assay in all cases: NCI-60 one-dose screen, 48 h (100 = growth as untreated, 0 = no growth, -100 = all killed)
Conditions in all cases: 10 µM unless noted
HCT-15 colon = test system: HCT-15 colon
HT29 colon = test system: HT29 colon
SNB-75 CNS = test system: SNB-75 CNS
SNB-19 CNS = test system: SNB-19 CNS
U251 CNS = test system: U251 CNS
UACC-62 melanoma = test system: UACC-62 melanoma
LOX IMVI melanoma = test system: LOX IMVI melanoma
SK-MEL-28 melanoma = test system: SK-MEL-28 melanoma
PC-3 prostate = test system: PC-3 prostate
SK-MEL-5 melanoma = test system: SK-MEL-5 melanoma

Structure (SMILES) | growth (HCT-15 colon) | growth (HT29 colon) | growth (SNB-75 CNS) | growth (SNB-19 CNS) | growth (U251 CNS) | growth (UACC-62 melanoma) | growth (LOX IMVI melanoma) | growth (SK-MEL-28 melanoma) | growth (PC-3 prostate) | growth (SK-MEL-5 melanoma)
O=c1c2c3c(sc2nc(N/N=C/c2cn(-c4ccccc4)nc2-c2ccc(Cl)cc2)n1Cc1ccccc1)CCCC3 | 114% | 110% | 102% | 107% | 111% | 94.7% | 110% | 112% | – | –
C=C(C)[C@@H]1CC[C@]2(C(=O)OC)CC[C@]3(C)[C@H](CC[C@@H]4[C@@]5(C)C/C(=C/c6ccc(OC)cc6)C(=O)C(C)(C)[C@@H]5CC[C@]43C)[C@@H]12 | 59.6% | 32.1% | 75.7% | 108% | – | 99.7% | 79.6% | 102% | 84.9% | 95.8%
COc1ccc(-c2nc3ccc(-c4nc5ccc(N6CCN(C)CC6)cc5[nH]4)cc3[nH]2)cc1OC | 91% | 49.4% | 54% | 90.3% | – | 19.2% | 43.9% | 39% | 62.8% | 26.3%
COc1cc(/C=C/C(=O)Nc2cccnc2Nc2ccc(F)cc2)cc(OC)c1OC | 99% | 91.2% | 97% | 91.1% | 70.8% | 94.7% | 100% | 103% | – | –
Clc1ccc2c(NCCCNc3nc(-n4ccnc4)nc4ccccc34)ccnc2c1 | 87% | 75.1% | 71.1% | 92.1% | 83.5% | 94.3% | 82.1% | 93.1% | – | –
COc1cc2nnc3c4cccnc4[nH]c3c2cc1OC | 16% | -2.61% (active) | 51.2% | 75.7% | 1.26% (active) | 30.8% | 12.8% | 47.6% | – | –
CN(C)C(=S)N=Nc1c(O)[nH]c2ccccc12 | 31.7% | 28.7% | 48.4% | 18.3% | 17% | -16.9% (active) | 14% | 37.5% | – | –
CC(=O)OC[C@H]1O[C@H](OC(C)=O)[C@H](NC(=O)/C=C/CCl)[C@@H](OC(C)=O)[C@@H]1OC(C)=O | 99.1% | 54.3% | 71.3% | 86.8% | 45.1% | – | 68.8% | – | – | –
C=CCSSC1N=CNc2nc[nH]c21 (stereo not given) | 52.7% | 50.1% | 46.9% | 89.1% | 70.2% | 16.8% | 7.74% (active) | 114% | – | –
COc1cc(/C=C/C(=O)c2ccc(O)c(CN3CCN(c4cc5c(cc4F)c(=O)c(C(=O)O)cn5C4CC4)CC3)c2)cc(OC)c1OC | 19.3% | 10.3% | 57.7% | 75.7% | – | 59.9% | 20.7% | 59.3% | 47.1% | 64%
C=C1C(=O)O[C@H]2[C@H]1CC/C(COC(=O)c1cc3cc(OC)ccc3[nH]1)=C\CC[C@@]1(C)O[C@@H]21 | -43.5% (active) | -83.4% (active) | -68.5% (active) | -64.3% (active) | -97.7% (active) | -90.6% (active) | -91% (active) | -80.8% (active) | – | –
COc1ccc(-n2nc(C)c3c(Nc4ccc(NC(=O)Nc5cccc(C(F)(F)F)c5)cc4)ncnc32)cc1 | 2.47% (active) | 1.63% (active) | -7.61% (active) | 12% | -49.7% (active) | 3.5% (active) | -81.9% (active) | 11.6% | – | –
COc1ccc(Nc2nc(SC)nc(-c3cccc([N+](=O)[O-])c3)c2C#N)cc1 | 78.6% | 70.3% | 10.3% | 79% | – | 69.5% | 70.8% | 84.9% | 75.8% | 70.9%
Cn1cc(C(=O)c2nc(-c3c[nH]c4ccc(F)cc34)no2)c2cc(F)ccc21 | 68.6% | 101% | 79.8% | 101% | 100% | 81.7% | 95.2% | 103% | – | –
O=C(COc1ccc(/C=C2\COc3ccccc3C2=O)cc1)Nc1nccs1 | 72.6% | 39.1% | 84.6% | 88.2% | 73% | 96.4% | 63.2% | 86.5% | – | –
COc1ccc(-c2cc(C(=O)N=Nc3c(O)[nH]c4ccc(Br)cc34)no2)cc1 | 100% | 100% | 66.1% | 92% | – | 101% | 96% | 113% | 95.8% | 97.4%
Cn1cc(C(=O)c2nc(-c3c[nH]c4ccc(Br)cc34)no2)c2cc(F)ccc21 | 92.1% | 102% | 74.8% | 99.1% | 100% | 78% | 95.4% | 105% | – | –
C/C1=C\CC[C@@]2(C)O[C@H]2[C@H]2OC(=O)C(CN3CCN(CC4C(=O)O[C@H]5[C@H]4CC/C(C)=C/CC[C@@]4(C)O[C@@H]54)CC3)[C@@H]2CC1 (stereo not given in full) | 95% | 104% | 85.4% | 99.2% | 94% | – | 93.7% | – | – | –
COc1cc2nc(N3CCCC3)nc(Nc3ccccc3)c2cc1OC | -42.6% (active) | -71% (active) | 99.5% | 49.9% | – | -76.1% (active) | -92.6% (active) | -91.3% (active) | 29.4% | -97.8% (active)
Cc1cc(Nc2ccc(C)c(Cl)c2)n2nc(C(F)(F)F)nc2n1 | 66.9% | 25.5% | -30.7% (active) | 37.4% | -18.3% (active) | 66.9% | 12.2% | 82.8% | – | –
COc1cc(/C=C/C(=O)c2c(C)oc3nc[nH]c(=O)c23)cc(OC)c1OC | 49.3% | 90.7% | 78% | 93.6% | – | 87% | 66.2% | 93.9% | 83.4% | 89.9%
COc1ccc(/C=C\c2cc(OC)c(OC)c(OC)c2)cc1OCC(=O)Nc1ccc2nc(C)sc2c1 | 28.3% | 29.2% | 26.9% | 57.4% | – | 11.9% | 49.6% | – | 23.4% | –
Cc1nc2ccccc2n1C(=O)C[C@@H]1NC(=S)NC1=O | 93% | 105% | 74.1% | 98.3% | – | 97.1% | 95.3% | 99.2% | 105% | 100%
C=CC(=O)Nc1cccc(-c2nc(SC)nc(NCCc3ccc(OC)c(OC)c3)c2C#N)c1 | 52.3% | 77.5% | 37.9% | 71.8% | – | 48.1% | 56.6% | 72.3% | 53.2% | -29.2% (active)
Cn1c(O)c(N=NC(=O)c2cc(-c3ccccc3)on2)c2ccccc21 | 101% | 105% | 58.5% | 98.2% | – | 98.9% | 92.2% | 107% | 103% | 99.3%
Cc1cc(N2CCOCC2)nc(NCc2cc(Nc3ccnc4cc(Cl)ccc34)ccc2F)n1 | -81.9% (active) | -28.5% (active) | -20.3% (active) | -22.9% (active) | – | -83.6% (active) | -68.4% (active) | -73.1% (active) | -30% (active) | -98.3% (active)
CSc1nc(Nc2cccc(NC(=O)/C(C#N)=C/c3c(Cl)cccc3Cl)c2)c(C#N)c(-c2cccc([N+](=O)[O-])c2)n1 | 28.9% | 49.2% | 47.5% | 72.5% | – | 33.2% | 2.43% (active) | 76.7% | 45.1% | 49.6%
COc1ccc(CCNc2nc(SC)nc(-c3cccc([N+](=O)[O-])c3)c2C#N)cc1OC | 90.9% | 93.6% | 61.8% | 71.9% | – | 80.8% | 88.6% | 91.8% | 75.2% | 88.2%
CSc1nc(-c2cccc(NC(=O)CCl)c2)c(C#N)c(=O)n1C | 11% | -33.7% (active) | 54% | 86.6% | – | 60.4% | -91.6% (active) | 87.3% | 77.5% | 79.4%
O=S(=O)(Nc1ccc(Br)c(Cl)c1)c1ccc(-c2cnc(C3CC3)o2)cc1 | 20.7% | -15.3% (active) | -5.71% (active) | 35% | – | 30.1% | 43.7% | 57.9% | 23.9% | 10.2%
